Experimental data as given in PubChem BioAssay.
For some assays here: Potency and affinity values are given separately. Activity calls are given as the source filed them. The rule behind the calls is not given here.

Molecular target: Plasmodium falciparum protein kinase 6 (PK6, PF3D7_1337100) (UniProt Q8IDW1)
Test: PfPK6 kinase inhibitors, biochemical, TCAMS library (AID 1159586)
Details: recombinant PfPK6, Kinase-Glo ATP depletion luminescence

Sequence of Plasmodium falciparum protein kinase 6 (PK6, PF3D7_1337100) (Q8IDW1 1-305): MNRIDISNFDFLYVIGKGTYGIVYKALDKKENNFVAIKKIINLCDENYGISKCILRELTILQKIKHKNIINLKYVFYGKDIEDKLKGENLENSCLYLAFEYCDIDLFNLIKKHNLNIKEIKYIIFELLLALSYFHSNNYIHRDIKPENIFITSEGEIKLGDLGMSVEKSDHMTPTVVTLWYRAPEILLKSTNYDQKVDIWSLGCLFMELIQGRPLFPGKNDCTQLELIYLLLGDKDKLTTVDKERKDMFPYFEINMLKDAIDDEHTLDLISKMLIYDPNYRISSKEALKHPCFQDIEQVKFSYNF

outcome, inactive:
O=C(NCCCCCN1CCC(c2c[nH]c3ccccc23)CC1)Nc1ccc(Cl)c(Cl)c1, O=C(NCCCN1CCC(Cc2ccccc2)CC1)c1cc2c(Cl)nc3ccccc3c2s1, Cc1ccc(NC(=O)c2ccc3ncccc3c2)cc1OC1CCN(Cc2ccco2)C1 (stereo not given), COc1ccc(CCN2CCC(NCc3cccc(N(C)C)c3)CC2)cc1, O=C(c1cc(-c2ccco2)[nH]n1)N1CCN(S(=O)(=O)c2ccc(Cl)cc2)CC1, O=[N+]([O-])c1cccc(CNCC2CCN(CCc3ccccc3)CC2)c1, C[C@H](Cc1ccc(OCCCCCCCOc2ccc(C[C@@H](C)NC[C@H](O)c3cccc(Cl)c3)cc2)cc1)NC[C@H](O)c1cccc(Cl)c1, COc1cccc(CN2CCCN(Cc3cccc(NC(=O)c4ccc(Cl)c(Cl)c4)c3)CC2)c1, Cc1nc(N)nc(N)c1OCCCOc1ccccc1Br, CC(=O)Nc1cccc(C(=O)Nc2cccc(-c3ccc(-c4nc5ccc(C(F)(F)F)cc5[nH]4)s3)c2)c1, CS(=O)(=O)CCNCc1ccc(-c2ccc3c(Nc4ccc(Cl)cc4F)ccnc3c2)o1, O=C(Nc1ccc(C(F)(F)F)cc1)c1ccc(S(=O)(=O)NC2CCN(CC3CCCCC3)C2)cc1 (stereo not given), CCOc1c(Br)cc(Br)cc1CNCCCCNc1nc2ccccc2[nH]1, CCc1ccc2nc(-c3ccc(F)cc3)nc(SCC(=O)Nc3sc(C)c(C)c3C#N)c2c1, CCOc1ncccc1CN1CCC(N2CCc3cc(NC(=O)c4ccco4)ccc32)C1 (stereo not given), Cc1cc(NCCc2ccc(O)cc2)nc(NCC(c2ccccc2)c2ccccc2)n1, CN1CCN(c2ccc(Nc3nc(N)c4ccn(C5CCC5)c4n3)cc2)CC1, CCN1C(=O)C(CC(=O)Nc2cccc(Cl)c2)N(Cc2ccc(OC)c(OC)c2)C1=S (stereo not given), Cc1cc(N2CCCC2)nc(Nc2ccc(NC(=O)Cc3ccccc3)cc2)n1, Cc1ccc(C(=O)Nc2cc(C(F)(F)F)cc(C(F)(F)F)c2)cc1[N+](=O)[O-], CC(=O)N(C)C1CCN(Cc2cccc(-c3ccc(-c4nc5ccc(C(F)(F)F)cc5[nH]4)cc3)c2)C1 (stereo not given), CC(C)Oc1cc2c(cc1NS(=O)(=O)c1ccc(-c3ccc(Cl)s3)cc1F)CCN(C)CC2, O=S(=O)(Nc1ccc2nccc(N3CCNCC3)c2c1)c1ccc(-c2ccccc2)cc1, C=CCN1C(=O)CN(S(=O)(=O)c2ccc(-n3nc(C)cc3C)cc2)C1=S, COc1ccccc1CCNc1nccc(N[C@@H](Cc2ccccc2)C(=O)NCc2cccs2)n1, Cn1cncc1C(=O)NC1CCN(c2ccnc(Nc3ccc(F)cc3)n2)C1 (stereo not given), NS(=O)(=O)c1ccc(CNc2ccc3ncc(-c4ccc(OC(F)(F)F)cc4)n3n2)cc1, COc1cc(NC(=O)c2sc(-c3ccc(Cl)cc3)cc2NC(=O)N2CCCC2)ccc1OCCN1CCCC1, Cn1c(NCc2cc(F)cc3c2OCOC3)nc2cc(Nc3ccnc(Nc4cccc(CS(C)(=O)=O)c4)n3)ccc21, O=C(C=NO)Nc1ccccc1[N+](=O)[O-], C/C=C/C=C/C1=NCCc2cc(OCCC)ccc21, O=C(Nc1ccc(N2CCCN(Cc3cccc(F)c3)CC2)cc1)c1ccccc1, N#Cc1ccc(N2CCN(Cc3ccc(-c4ccc(-c5nc6ccccc6[nH]5)s4)cc3)CC2)nc1, Clc1ccc(Nc2nc(NCc3ccccc3)nc(N/N=C/c3ccccn3)n2)cc1, O=C(Nc1cccc(CN2CCCN(Cc3ccc(O)cc3)CC2)c1)c1cccc(C(F)(F)F)c1, COc1ccc(S(=O)(=O)Nc2ccc(C(=O)NCc3ccc(C(F)(F)F)cc3)cc2)cc1N1CCN(CC2CC2)CC1, c1cncc(NCc2ccc(-c3cc4ccncc4cc3OC3CCNCC3)s2)c1, COc1cccc(NC(=O)NC2CCN(c3ccnc(Nc4cc(OC)c(OC)c(OC)c4)n3)C2)c1 (stereo not given), c1csc(-c2nc(N3CCCC3)ncc2-c2ccsc2)n1, N#Cc1cccc(NC(=O)c2ccc(S(=O)(=O)NCC3CCCN3CC3CCCCC3)cc2)c1 (stereo not given)

Molecular target: Protein kinase 7 (PK7), Plasmodium falciparum 3D7 (PF3D7_0213400) (UniProt Q7YTF7)
Sequence (Q7YTF7 1-343): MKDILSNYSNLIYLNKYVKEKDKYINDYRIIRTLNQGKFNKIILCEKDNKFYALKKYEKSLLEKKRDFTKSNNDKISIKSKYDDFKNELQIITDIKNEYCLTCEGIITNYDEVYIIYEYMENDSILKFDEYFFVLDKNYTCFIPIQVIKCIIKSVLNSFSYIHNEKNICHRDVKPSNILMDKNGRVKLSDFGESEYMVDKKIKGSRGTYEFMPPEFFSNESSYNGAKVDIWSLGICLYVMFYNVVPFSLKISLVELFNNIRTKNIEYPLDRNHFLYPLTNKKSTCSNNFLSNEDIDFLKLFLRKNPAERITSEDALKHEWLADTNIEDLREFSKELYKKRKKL
Test: inhibition of Plasmodium PK7 catalytic activity – biochemical, TCAMS antimalarial set, Kinase-Glo luminescence (AID 1159587)
Details: recombinant PfPK7, Kinase-Glo ATP depletion luminescence

outcome, inactive:
O=C(NCCCCCN1CCC(c2c[nH]c3ccccc23)CC1)Nc1ccc(Cl)c(Cl)c1, O=C(NCCCN1CCC(Cc2ccccc2)CC1)c1cc2c(Cl)nc3ccccc3c2s1, Cc1ccc(NC(=O)c2ccc3ncccc3c2)cc1OC1CCN(Cc2ccco2)C1 (stereo not given), COc1ccc(CCN2CCC(NCc3cccc(N(C)C)c3)CC2)cc1, O=C(c1cc(-c2ccco2)[nH]n1)N1CCN(S(=O)(=O)c2ccc(Cl)cc2)CC1, O=[N+]([O-])c1cccc(CNCC2CCN(CCc3ccccc3)CC2)c1, C[C@H](Cc1ccc(OCCCCCCCOc2ccc(C[C@@H](C)NC[C@H](O)c3cccc(Cl)c3)cc2)cc1)NC[C@H](O)c1cccc(Cl)c1, COc1cccc(CN2CCCN(Cc3cccc(NC(=O)c4ccc(Cl)c(Cl)c4)c3)CC2)c1, Cc1nc(N)nc(N)c1OCCCOc1ccccc1Br, CC(=O)Nc1cccc(C(=O)Nc2cccc(-c3ccc(-c4nc5ccc(C(F)(F)F)cc5[nH]4)s3)c2)c1, CS(=O)(=O)CCNCc1ccc(-c2ccc3c(Nc4ccc(Cl)cc4F)ccnc3c2)o1, O=C(Nc1ccc(C(F)(F)F)cc1)c1ccc(S(=O)(=O)NC2CCN(CC3CCCCC3)C2)cc1 (stereo not given), CCOc1c(Br)cc(Br)cc1CNCCCCNc1nc2ccccc2[nH]1, CCc1ccc2nc(-c3ccc(F)cc3)nc(SCC(=O)Nc3sc(C)c(C)c3C#N)c2c1, CCOc1ncccc1CN1CCC(N2CCc3cc(NC(=O)c4ccco4)ccc32)C1 (stereo not given), Cc1cc(NCCc2ccc(O)cc2)nc(NCC(c2ccccc2)c2ccccc2)n1, CN1CCN(c2ccc(Nc3nc(N)c4ccn(C5CCC5)c4n3)cc2)CC1, CCN1C(=O)C(CC(=O)Nc2cccc(Cl)c2)N(Cc2ccc(OC)c(OC)c2)C1=S (stereo not given), Cc1cc(N2CCCC2)nc(Nc2ccc(NC(=O)Cc3ccccc3)cc2)n1, Cc1ccc(C(=O)Nc2cc(C(F)(F)F)cc(C(F)(F)F)c2)cc1[N+](=O)[O-], CC(=O)N(C)C1CCN(Cc2cccc(-c3ccc(-c4nc5ccc(C(F)(F)F)cc5[nH]4)cc3)c2)C1 (stereo not given), CC(C)Oc1cc2c(cc1NS(=O)(=O)c1ccc(-c3ccc(Cl)s3)cc1F)CCN(C)CC2, O=S(=O)(Nc1ccc2nccc(N3CCNCC3)c2c1)c1ccc(-c2ccccc2)cc1, C=CCN1C(=O)CN(S(=O)(=O)c2ccc(-n3nc(C)cc3C)cc2)C1=S, COc1ccccc1CCNc1nccc(N[C@@H](Cc2ccccc2)C(=O)NCc2cccs2)n1, Cn1cncc1C(=O)NC1CCN(c2ccnc(Nc3ccc(F)cc3)n2)C1 (stereo not given), NS(=O)(=O)c1ccc(CNc2ccc3ncc(-c4ccc(OC(F)(F)F)cc4)n3n2)cc1, COc1cc(NC(=O)c2sc(-c3ccc(Cl)cc3)cc2NC(=O)N2CCCC2)ccc1OCCN1CCCC1, Cn1c(NCc2cc(F)cc3c2OCOC3)nc2cc(Nc3ccnc(Nc4cccc(CS(C)(=O)=O)c4)n3)ccc21, O=C(C=NO)Nc1ccccc1[N+](=O)[O-], C/C=C/C=C/C1=NCCc2cc(OCCC)ccc21, O=C(Nc1ccc(N2CCCN(Cc3cccc(F)c3)CC2)cc1)c1ccccc1, N#Cc1ccc(N2CCN(Cc3ccc(-c4ccc(-c5nc6ccccc6[nH]5)s4)cc3)CC2)nc1, Clc1ccc(Nc2nc(NCc3ccccc3)nc(N/N=C/c3ccccn3)n2)cc1, O=C(Nc1cccc(CN2CCCN(Cc3ccc(O)cc3)CC2)c1)c1cccc(C(F)(F)F)c1, COc1ccc(S(=O)(=O)Nc2ccc(C(=O)NCc3ccc(C(F)(F)F)cc3)cc2)cc1N1CCN(CC2CC2)CC1, c1cncc(NCc2ccc(-c3cc4ccncc4cc3OC3CCNCC3)s2)c1, COc1cccc(NC(=O)NC2CCN(c3ccnc(Nc4cc(OC)c(OC)c(OC)c4)n3)C2)c1 (stereo not given), c1csc(-c2nc(N3CCCC3)ncc2-c2ccsc2)n1, N#Cc1cccc(NC(=O)c2ccc(S(=O)(=O)NCC3CCCN3CC3CCCCC3)cc2)c1 (stereo not given)
